Inconclusive results are not listed. Where a call stands in place of a potency, no number is given. Activity calls are given as the source filed them. The call rests on the fitted dose curve; in most records, active means well fitted inhibition curve with a large enough effect; inconclusive means small, poorly fitted or top-dose-only effect; inactive means no such curve, though single readings can be large or run the other way.
Potency means the concentration at half of the fitted maximal effect.

The test is described as follows: P-glycoprotein substrates identified in KB-3-1 adenocarcinoma cell line, qHTS therapeutic library screen (AID 1346986). Further: nearly all actives have a fitted effect of over 60% in size.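 Further: potency is for cytotoxicity meaning loss of cell viability.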 The settings on record: KB-3-1 parental cells viability, CellTiter-Glo, 72 h; series mostly up to 44.5 µM. The procedure, abridged: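 KB-3-1 parental cells and P-gp-overexpressing KB-8-5-11 (colchicine omitted during assay) plated at 500 cells/well, dosed in dose-response, incubated 72 h at 37 degree C. CellTiter-Glo luminescence read; KB-8-5-11 also tested with tariquidar.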
Background: In qHTS, concentration-response curves come from the screen itself.
For the compound `CC(C)=CCC[C@](C)(O)[C@H]1CC[C@]2(C)[C@@H]1[C@H](O)CC1[C@@]3(C)CC[C@H](O)C(C)(C)C3[C@@H](O[C@@H]3O[C@H](CO)[C@@H](O)[C@H](O)[C@H]3O[C@@H]3OC[C@@H](O)[C@H](O)[C@H]3O)C[C@]12C` (some centres not stated), the Potency entry was “inactive”.
On the same count and under the same terms, for `O=C(NCC(O)CO)c1ccncc1Nc1ccc(I)cc1F` (configuration not stated) the value was “inactive”; for `CC1=C(C(=O)OCc2ccccc2)C(c2ccc(-c3ccccc3)cc2)NC(=O)N1CCCCCC(=O)O` (configuration not stated), “inactive”; for `CCC(Nc1ncnc2nc[nH]c12)c1nc2cccc(F)c2c(=O)n1-c1ccccc1` (configuration not stated), “inactive”.
Still for that read-out and setting: for `CC(=O)C12OC(C)(C)OC1CC1C3CCC4=CC(=O)C=CC4(C)C3(F)C(O)CC12C` (configuration not stated) the value was “inactive”; for `COc1ccc(C2(O)c3ccccc3NC(=O)C2O)cc1` (configuration not stated), “inactive”; for `O=C1CCC(=O)N(O)CCCCCNC(=O)CCC(=O)N(O)CCOCCNC(=O)CCC(=O)N(O)CCCCCN1`, “inactive”.
Same read-out and setting: the same measure for `Cc1cc(OCc2nc(-c3ccccc3Cl)cs2)ccc1OCC(=O)O`: “inactive”; for `COc1ccc(N2CCOCC2)c2sc(NC(=O)N3CCC(C)(O)CC3)nc12`: “inactive”.
As to `CC1CC(O)/C=C/C(O)C(O)CC(=O)Cc2c(Cl)c(O)cc(O)c2C(=O)O1` (configuration not stated), the Potency result is “inactive”.
Still for that read-out and setting: the same measure for `CCCOc1ccc(-c2nc(OC)c3ccccc3n2)cc1`: “inactive”; for `COC(=O)C1=CO[C@@H](O[C@@H]2O[C@H](CO[C@@H]3O[C@H](COC(=O)/C=C/c4cc(OC)c(O)c(OC)c4)[C@@H](O)[C@H](O)[C@H]3O)[C@@H](O)[C@H](O)[C@H]2O)[C@@H]2C(CO)=CC[C@H]12`: “inactive”.
Regarding `C[C@@H]1CC[C@]2(C(=O)O[C@@H]3O[C@H](CO)[C@@H](O)[C@H](O)[C@H]3O)CC[C@]3(C)C(=CCC4[C@@]5(C)C[C@@H](O)[C@H](O)[C@@](C)(C(=O)O[C@H]6[C@H](O)C[C@@]7(C)C(CC[C@]8(C)C7CC=C7[C@H]9[C@](C(=O)O[C@@H]%10O[C@H](CO)[C@@H](O)[C@H](O)[C@H]%10O)(CC[C@@H](C)[C@@]9(C)O)CC[C@]78C)[C@@]6(CO)C(=O)O)C5CC[C@]43C)[C@@H]2[C@]1(C)O` (some centres not stated), the outcome was “inactive [at 9.29 µM]”.
Consider `CC1CC[C@]2(C(=O)O)CC[C@]3(C(=O)O)C(=CCC4[C@@]5(C)CC[C@H](OC6OC(C)C(O)C(OC7OC(CO)C(O)C(O)C7O)C6O)C(C)(C)C5CC[C@]43C)C2C1C` (some centres not stated), for which the Potency result is “inactive”.
Same read-out and setting: the same measure for `CCCCNc1ncc2c(-c3ccc(F)cc3)nn(CC3CCC(N)CC3)c2n1` (configuration not stated): 2000 nM (active); for `C=C1C(O)C[C@@H]2C(C(=O)O)=CO[C@@H](O[C@@H]3O[C@H](CO)[C@@H](O)[C@H](O)[C@H]3OC(=O)c3ccc(O)cc3)[C@H]12` (some centres not stated): “inactive”.
On the same count and under the same terms, for `C=C1C(=O)O[C@@H]2C[C@H](C)[C@@]3(O)C=C(C(C)=O)[C@]4(CC3C[C@H]12)C(=O)O[C@H]1C[C@@H](C)C(CCC(C)=O)=CC[C@H]14` (some centres not stated) the value was “inactive”; for `COc1cc2c(cc1O)[C@H](c1ccc(O[C@@H]3O[C@H](CO)[C@@H](O)[C@H](O)[C@H]3O)c(OC)c1)[C@@H](CO)[C@](O)(CO)C2`, “inactive”; for `CCN1CCN(Cc2ccc(NC(=O)c3ccc(C)c(NC(=O)c4cncc(-c5cccs5)c4)c3)cc2C(F)(F)F)CC1`, 2060 nM (active).
With `C=C[C@@]12COC(=O)C(=C)C1[C@@H](O)[C@H](C(=C)C(=O)OC)[C@@H](OC(=O)C(=C)CO)C2` (some centres not stated), the Potency result is “inactive”.
Same read-out and setting: for `C=C[C@H]1C(O[C@@H]2O[C@H](CO)[C@@H](O)[C@H](O)[C@H]2O)OC=C2C(=O)N3CCc4c([nH]c5ccccc45)C3CC21` (some centres not stated) the value was “inactive”; for `CCn1c(=O)c(-c2ccn[nH]2)cc2c(C)nc(N)nc21`, 3660 nM (active).
Still for that read-out and setting: for `CC1(C)CC[C@]2(C(=O)O[C@@H]3O[C@H](CO)[C@@H](O)[C@H](O)[C@H]3O)CC[C@]3(C)C(=CCC4[C@@]5(C)C[C@@H](O)[C@H](O)C(C)(C)C5CC[C@]43C)C2[C@@H]1O` (some centres not stated) the value was “inactive”; for `CC1(C)C[C@H](O)C[C@@]2(C)OC(=O)C=C12`, “inactive”; for `C=C[C@H]1[C@H](O[C@@H]2O[C@H](CO)[C@@H](O)[C@H](O)[C@H]2O)OC=C(C(=O)OC)[C@H]1CCOC(=O)c1cc(O)c(O)c(O)c1`, “inactive”.
Same read-out and setting: the same measure for `CC(C)=CCC(O)/C(C)=C/CO[C@@H]1O[C@H](CO)[C@@H](O)[C@H](O)[C@H]1O` (some centres not stated): “inactive”.
As to `C[C@@H]1O[C@@H](O[C@H]2[C@H](O[C@H]3[C@H](O[C@H]4CC[C@@]5(C)C(CC[C@]6(C)C5CC=C5[C@@H]7CC(C)(C)CC[C@]7(C(=O)O[C@@H]7O[C@H](CO)[C@@H](O[C@@H]8O[C@@H](C)[C@H](O)[C@@H](O)[C@H]8O)[C@H](O)[C@H]7O)CC[C@]56C)C4(C)C)OC[C@H](O)[C@@H]3O)O[C@H](CO)[C@@H](O)[C@@H]2O)[C@H](O)[C@H](O)[C@H]1O` (some centres not stated), the outcome was “inactive [at 9.29 µM]”.

Source of the values: PubChem BioAssay (NCATS).
